This is a sample that favours compounds with a hit; in the whole collection about 2.3% have one here.
TRPV1 ag: activates the human vanilloid receptor TRPV1; 320,000 tested, 0.19% active; Q8NER1; activation, % at 8.33 µM; TRPV1-expressing cells, Fluo-8 calcium influx, agonist mode; in the data active means activation above about 80%; inconclusive means between about 30% and that limit; further: 0% is about no effect
Target sequence (Q8NER1 whole entry, looked up): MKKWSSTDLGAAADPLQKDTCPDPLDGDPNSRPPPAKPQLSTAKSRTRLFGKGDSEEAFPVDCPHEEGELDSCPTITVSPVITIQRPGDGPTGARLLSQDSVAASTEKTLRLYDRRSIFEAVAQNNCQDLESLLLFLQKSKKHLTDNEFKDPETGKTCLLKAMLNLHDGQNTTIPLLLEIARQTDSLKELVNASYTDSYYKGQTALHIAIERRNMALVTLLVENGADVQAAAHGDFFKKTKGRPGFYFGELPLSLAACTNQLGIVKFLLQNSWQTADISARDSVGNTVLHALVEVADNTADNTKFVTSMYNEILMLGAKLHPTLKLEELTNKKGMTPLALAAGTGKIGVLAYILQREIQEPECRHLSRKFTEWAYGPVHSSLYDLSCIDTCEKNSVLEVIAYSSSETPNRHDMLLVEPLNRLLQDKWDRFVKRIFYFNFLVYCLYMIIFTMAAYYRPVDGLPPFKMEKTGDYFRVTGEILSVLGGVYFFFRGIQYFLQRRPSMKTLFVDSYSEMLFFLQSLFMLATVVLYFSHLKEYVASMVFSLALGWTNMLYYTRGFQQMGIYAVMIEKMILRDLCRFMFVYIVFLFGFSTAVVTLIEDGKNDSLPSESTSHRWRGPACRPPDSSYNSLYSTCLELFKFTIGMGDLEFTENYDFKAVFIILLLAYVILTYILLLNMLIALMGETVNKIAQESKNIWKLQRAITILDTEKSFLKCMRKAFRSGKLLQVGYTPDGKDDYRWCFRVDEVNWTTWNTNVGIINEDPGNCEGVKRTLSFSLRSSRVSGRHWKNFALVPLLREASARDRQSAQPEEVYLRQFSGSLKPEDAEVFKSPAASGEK
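TRPV1-expressing cells were cultured overnight at 35.5C and loaded with Fluo-8 calcium dye for 40 to 90 min at room temperature. After a 10 s baseline, compound was added and calcium influx was read kinetically for 3 min (ex 480/em 520 nm).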
TRPV1 potentiator: potentiators of human vanilloid receptor 1 (TRPV1) | Q8NER1 | 320,000 tested, 0.02% active | potentiation, % at 8.33 µM | AID 540277 | TRPV1-expressing cells, Fluo-8 calcium influx, capsaicin EC20 potentiation; in the data active means potentiation above about 80%; inconclusive means between about 30% and that limit; further: 0% is about no effect
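Fluo-8 calcium influx in TRPV1-expressing cells, kinetic read (ex 480/em 520 nm). Compound added and read 3 min for agonist activity, followed by capsaicin at EC20 final and 2 min further read for enhancement.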
FUS yeast rescue: FUS proteinopathy suppression in yeast. S. cerevisiae FUS-expressing, growth rescue, OD600, 24 h. Potency, µM (top dose mostly 76.6 µM), usual class: activators. 390,000 tested, 0.24% active;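 further: potency means the concentration at half of the fitted maximal effect; plate controls were DMSO vehicle for no effect and reference control for full effect; nearly all actives have a fitted effect of over 55% in size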
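Quantitative HTS measuring growth restoration of FUS-toxic yeast. Galactose-induced cells (OD 0.005) were exposed 24hr at 30C to compounds at several concentrations, then absorbance at 600 nm was recorded.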
ELG1 DNA repair: ELG1-dependent DNA repair inhibition. HEK293T ELG1-luciferase reporter, luminescence, 16 h; DNA damage induced by 5-fluorouridine. Potency, µM (highest dose often 46.1 µM), for the others: at the top dose activity change, negative = inhibition, hits mostly inhibitors. 330,000 tested, 2.3% active. AID 504467; further: potency means the concentration at half of the fitted maximal effect; on the % scale 0 is the no-effect control and ±100 the full control effect; nearly all actives have a fitted effect of over 55% in size
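5-Fluorouridine DNA damage + compound/DMSO, 2,000 cells/well, 16 h, 37 °C/5% CO2. ONE-Glo, 30 min RT, luminescence. Readout = decrease in reporter signal.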
Giardia kill: Giardia lamblia killing | 340,000 tested, 0.15% active | Giardia lamblia trophozoite viability | activity change, % at 7.66 µM, hits read low | AID 540267; in the data active means activity change below about -80%; inconclusive means between about -30% and that limit;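 further: parasites exposed to compound for two days anaerobically before the ATP read; on the % scale 0 is the no-effect control and ±100 the full control effect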
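Giardia lamblia trophozoites (100 cells/well) were incubated with compounds for 48 h at 37 deg C under anaerobic conditions. Viability was read as ATP content by one-step luminescence after 15-30 min at room temperature.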
Active calls of the source: *; i = inactive; ? = inconclusive; . = not tested or not shown. Unless noted, the call rests on the fitted dose curve; in most records, active means well fitted curve in the direction sought with a large enough effect; inconclusive means small, poorly fitted or top-dose-only effect, or another doubt; inactive means no such curve, though single readings can be large; an effect the other way counts as inactive or inconclusive.

SMILES	TRPV1 ag	TRPV1 potentiator	FUS yeast rescue	ELG1 DNA repair	Giardia kill
CCOC(=O)N1CCN(C(=O)CCCn2c(=S)[nH]c3ccc(Br)cc3c2=O)CC1	3	0	i	23µM*	7
NS(=O)(=O)c1ccc(S(=O)(=O)N2CCN(c3nc(-c4cccs4)nc4ccccc34)CC2)cc1	.	.	.	.	6
COc1ccc(NC(C)=O)cc1NC(=O)C1(c2cccs2)CCOCC1	.	.	i	.	.
CC(C)CCNC(=O)C1CCN(c2nc3ccccc3o2)CC1	-3	3	i	?	15
COc1ccc(S(=O)(=O)N2CCC3(CC2)OCCN3S(=O)(=O)c2cccs2)cc1OC	0	-4	i	?	-18
Cc1ccc(S(=O)(=O)c2nnn3c2nc(N2CCN(c4ccc(F)cc4)CC2)c2cc(Cl)ccc23)cc1C	.	.	i	.	.
COc1ccc(OC)c(-c2nnc3n2N=C(c2ccc(OC(F)F)c(OCC4CC4)c2)CS3)c1	.	.	i	12µM*	1
Cc1cc(O)c(CN2CCN(S(=O)(=O)c3cccs3)CC2)cc1C(C)C	13	-1	i	11µM*	3
O=c1c(S(=O)(=O)c2ccccc2)cn(Cc2cccc(F)c2)c2cc(N3CCOCC3)c(F)cc12	.	.	i	.	.
COC(=O)CN1C(=O)CSc2ccc(S(=O)(=O)Nc3ccc(Cl)cc3C)cc21	.	.	i	.	.
CCn1cc(C(=O)NCC2CCCO2)c(=O)c2cc(S(=O)(=O)N(C)C3CCCCC3)ccc21 (configuration not stated)	24	-18	i	16µM*	-24
Cc1ccc(CNC(=O)CN2C(=O)C3(SCC(=O)N3c3cc(C)cc(C)c3)c3ccccc32)cc1 (configuration not stated)	.	.	i	.	.
CO[C@H](C(=O)N(C)C[C@@H]1OCc2ccccc2-c2c(n(C)c3ccccc23)C(=O)N([C@H](C)CO)C[C@@H]1C)c1ccccc1	.	.	i	.	.
O=C(Nc1ccccc1C(F)(F)F)N1CCN(c2ccc3nnc(-c4ccc(F)cc4)n3n2)CC1	2	11	i	12µM*	8
CCOC(=O)Cc1csc(NC(=O)Nc2ccc(F)cc2)n1	17	16	i	7.3µM*	4
O=C(Nc1ccccn1)c1ccc([N+](=O)[O-])o1	2	-3	i	-25%	-93*
Cc1ccc(C(=O)C(C(=O)/C=C/c2ccccc2)=C2SCCCS2)cc1	2	-3	i	18µM*	4
CCOC(=O)c1ccc(Nc2ncnc3c2cnn3C)cc1	83*	2	i	-7%	-10
CCCNC(=O)c1ccccc1NC(=O)c1ccccc1N(C)S(=O)(=O)c1ccc(C)cc1	16	-12	i	23µM*	17
COc1ccc(-c2nc(CNS(=O)(=O)c3ccccc3)cs2)cc1	.	.	i	.	.
Cc1ccc(C)c(NS(=O)(=O)c2cc(C(=O)NCCSC3CCCCC3)ccc2C)c1	-1	-10	i	21µM*	1
COc1ccc(CC(=O)N/N=C(\C)c2cccnc2)cc1	2	11	i	?	8
COc1ccc(CCNC(=O)CCCOc2ccc(C)cc2)cc1OC	?	-43	.	-2%	-7
Cc1cn2c(=O)cc(COC(=O)COc3ccc(F)cc3)nc2s1	.	.	i	.	.
Cc1nc(NC2CCCC2)c2nnn(Cc3ccccc3)c2n1	.	.	i	.	.
SMILES	TRPV1 ag	TRPV1 potentiator	FUS yeast rescue	ELG1 DNA repair	Giardia kill
Cc1cc(SCC(=O)Nc2nsc(-c3ccc(C(C)(C)C)cc3)n2)nc2ccccc12	.	.	i	.	.
CCSc1nnnn1-c1ccccc1	0	6	i	13%	-19
COc1cc(/C=N\NC(=O)c2ccc(-c3ccccc3)cc2)ccc1OCC(N)=O	-3	-4	i	29%	8
Cc1cccc(OCC(=O)Nc2ccc3c(c2)nc(CCN2CCN(c4ccccn4)CC2)n3C)c1	2	7	i	15µM*	9
CCCNC(=O)CCc1c(C)nc2nc(CNC(=O)c3ccccc3)nn2c1C	.	.	i	.	.
CCOC(=O)c1ccc2ncc(C(=O)OCC)c(Nc3ccc(N4CCOCC4)cc3)c2c1	22	-10	i	10µM*	7
Cn1c(=O)c2cc(C(=O)N3CCN(c4ccc(Cl)cc4)CC3)sc2c2ccccc21	.	.	i	.	.
COc1ccc(-c2nc3cccc(C)n3c2Nc2ccc(C)cc2)cc1	.	.	.	.	2
Cc1ccc(Cl)cc1N1CCN(C(=O)c2ccc(CS(=O)(=O)c3ccc(Br)cc3)o2)CC1	.	.	22µM*	.	.
CCC(=O)c1cc(F)c(N2CCN(C(=O)Cc3ccccc3)CC2)cc1C	91*	-8	i	?	-2
O=C(N/N=C/c1ccccn1)c1cccc([N+](=O)[O-])c1	-1	?	i	?	-11
COc1ccc(-c2nc(CNS(=O)(=O)c3cc(OC)ccc3OC)cs2)cc1	12	-9	i	16µM*	-8
CC(C)(C)OC(=O)N1CCC(c2c(C(=O)N3CCN(c4ccc(Cl)cc4)CC3)cnn2-c2ccc(F)cc2F)CC1	.	.	22µM*	.	.
O=C(Nc1ccc(N2CCN(C(=O)c3cccs3)CC2)cc1)c1ccc(F)cc1	7	2	i	18µM*	8
COc1ccccc1OCC(=O)Nc1cc(S(=O)(=O)N2CCOCC2)ccc1N1CCCCC1	.	.	?	26µM*	-14
O=c1c2[nH]c3ccccc3c2ncn1C1CCCCC1	7	-6	i	?	0
COc1ccc(Nc2nc(NCc3ccco3)nc(N3CCOCC3)n2)cc1	86*	-10	i	?	-7
COc1ccc(CNC(=O)c2cc3c(=O)oc4ccc(C)cc4c3s2)c(OC)c1	.	.	i	.	.
Cc1nc(N2CCCCC2)c2c(-c3cccs3)csc2n1	-17	30	i	?	1
Cc1cccc(-c2cc(C(=O)Nc3sc(C)c(C)c3C(N)=O)c3ccccc3n2)c1	8	-2	.	-13%	11
CC(=O)N1CCN(Cc2nc3cc(NC(=O)c4ccccc4Cl)ccc3n2C)CC1	1	-2	i	-2%	-16
CCOc1cc(/C=N/NC(=O)c2ccncc2)cc(Cl)c1OS(C)(=O)=O	?	-14	i	15µM*	-8
CC(=O)Oc1ccccc1N(C(C)=O)S(=O)(=O)c1ccc2ccccc2c1	6	11	i	0%	-12
Cn1c(N)c(C(=O)COc2ccc(Cl)cc2Cl)c(=O)n(C)c1=O	17	-10	i	?	-5
COc1ccc(Cc2[nH]n3c(=O)cc(C)nc3c2-c2ccccc2)cc1	2	16	i	?	-27

Source: PubChem (National Center for Advancing Translational Sciences (NCATS))
